Experimental data from PubChem BioAssay (NCI).
The panel holds about 83,000 compounds, 20% with a hit somewhere; the sample as a whole holds those more often.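 The test compound was applied at a single concentration to cells in 96-well plates for 48 hours, and percent growth was recorded.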 Values without a mark were called inactive. Active and inactive are the calls of the source. How the source made its calls: active means growth percent below 10; inactive means the rest.

Tests used:
Experiment in all cases: NCI-60 one-dose screen, 48 h (100 = growth as untreated, 0 = no growth, -100 = all killed)
HCT-15 colon = settings: 10 µM unless noted
HT29 colon = settings: 10 µM unless noted
SNB-75 CNS = settings: 10 µM unless noted
SNB-19 CNS = settings: 10 µM unless noted
U251 CNS = settings: 10 µM unless noted
UACC-62 melanoma = settings: 10 µM unless noted
LOX IMVI melanoma = settings: 10 µM
SK-MEL-28 melanoma = settings: 10 µM unless noted
SK-MEL-2 melanoma = settings: 10 µM unless noted
EKVX NSCLC = settings: 10 µM unless noted
SN12C renal = settings: 10 µM unless noted
UO-31 renal = settings: 10 µM unless noted
TK-10 renal = settings: 10 µM unless noted
ACHN renal = settings: 10 µM unless noted
CAKI-1 renal = settings: 10 µM unless noted
A498 renal = settings: 10 µM unless noted
CCRF-CEM leukemia = settings: 10 µM unless noted
PC-3 prostate = settings: 10 µM unless noted
SK-MEL-5 melanoma = settings: 10 µM unless noted
MOLT-4 leukemia = settings: 10 µM unless noted

Row | Compound | growth (HCT-15 colon) | growth (HT29 colon) | growth (SNB-75 CNS) | growth (SNB-19 CNS) | growth (U251 CNS) | growth (UACC-62 melanoma) | growth (LOX IMVI melanoma) | growth (SK-MEL-28 melanoma) | growth (SK-MEL-2 melanoma) | growth (EKVX NSCLC) | growth (SN12C renal) | growth (UO-31 renal) | growth (TK-10 renal) | growth (ACHN renal) | growth (CAKI-1 renal) | growth (A498 renal) | growth (CCRF-CEM leukemia) | growth (PC-3 prostate) | growth (SK-MEL-5 melanoma) | growth (MOLT-4 leukemia)
1 | CN1CCN(c2ccc3c(c2)nc(NNC(=O)c2cnccn2)c2cccn23)CC1 | -51% (active) | 6.95% (active) | 28.7% | 20% | -19.1% (active) | -17.9% (active) | -43.8% (active) | -15% (active) | -69% (active) | -46.8% (active) | 0.109% (active) | -77.9% (active) | -74.5% (active) | -85.8% (active) | -74% (active) | -84.7% (active) | 13.8% | – | – | –
2 | COc1ccccc1/C=C/C(=O)c1ccc(OC)c(S(N)(=O)=O)c1 | 7.53% (active) | 18.7% | 8.99% (active) | 27.3% | – | 44.4% | 1.03% (active) | 38.7% | 78.4% | 23.2% | 15.5% | 24.7% | 41.5% | 21.4% | 20.9% | 105% | 6.32% (active) | 48.5% | – | –
3 | COc1ccc(C(=O)/C=C/c2c(F)cccc2Cl)cc1S(N)(=O)=O | -11.9% (active) | 8.46% (active) | 29.7% | 19.6% | – | 15.4% | -69.1% (active) | -4.35% (active) | 25.1% | 8.71% (active) | 12.8% | 0.59% (active) | – | -13.8% (active) | 16.4% | 74% | 6.01% (active) | 18.8% | – | –
4 | O=C(CCN1C(=O)/C(=C/c2ccc(F)cc2)SC1=S)N1CCOCC1 | 55.3% | 78.7% | 98.3% | 87.6% | – | 47.6% | 40.2% | 72.9% | 65.9% | 87.2% | 53% | 51.1% | 85.6% | 63.6% | 88.4% | 72.5% | 66.6% | 106% | 83.2% | 84%
5 | COc1cc(OC)c2c3nc4cc(C)c(C)cc4nc3n(CCN(C)C)c2c1 | -27.9% (active) | 49.9% | 78.3% | 70.5% | 87.7% | 99.1% | – | 66.5% | 101% | 89.9% | -48.8% (active) | -68.6% (active) | 147% | 47.3% | – | 105% | – | – | 69.8% | 10.4%
6 | O=C(COc1ccc(NC(=O)Nc2ccc(Cl)c(Cl)c2)cc1)N=Nc1c(O)[nH]c2ccc(Br)cc12 | 27% | -46.2% (active) | 7.51% (active) | -5.58% (active) | – | -35.5% (active) | – | -77% (active) | -71.6% (active) | 4.88% (active) | -20.9% (active) | 51.1% | -0.92% (active) | 12.5% | 0.251% (active) | -54.9% (active) | 9.52% (active) | -16.6% (active) | -89% (active) | -3.16% (active)
7 | CC(=O)Nc1cccc(-c2nc3cc(-c4ccc(O)cc4)ccc3n2C)c1 | 41.6% | 62.6% | 62.5% | 51.2% | – | 15.7% | – | 27.3% | 52.6% | 35.1% | 43.8% | 38.4% | 59% | 16% | 38.5% | 86.8% | 28.3% | 47.9% | -9.75% (active) | 9.2% (active)
8 | COc1ccc(C(=O)/C=C/c2cccc(Cl)c2Cl)cc1S(N)(=O)=O | -69.4% (active) | -6.28% (active) | 15.2% | 6.23% (active) | -96.3% (active) | 33% | -78.9% (active) | -19.1% (active) | 74.4% | 0.538% (active) | -2.06% (active) | -81.3% (active) | 20.3% | -82.4% (active) | -5.88% (active) | 94.9% | 0.527% (active) | – | – | –
9 | O=C1Nc2cc(Cl)ccc2/C1=C/c1cccc(OCc2ccccn2)c1 | 7.16% (active) | 0.146% (active) | 51.3% | 20.5% | -17.4% (active) | 5.17% (active) | – | 39.5% | 41% | 15% | -15% (active) | 29.7% | 35.5% | 16.9% | 16.8% | 123% | 2.33% (active) | – | – | 4.01% (active)
10 | COc1ccc2oc(=O)c(C3(C)NC(=O)c4c(/C=C/C(=O)OC(C)(C)C)cccc4N3)cc2c1 (centres undefined) | 32.6% | 39.1% | 56.3% | 50.8% | – | 20.4% | 49.1% | 40.6% | 7.6% (active) | 37.1% | 40.6% | 25% | 56.7% | 28.6% | 39.9% | 57.8% | 32.1% | 15.6% | -59.8% (active) | 18.1%
11 | CC(=O)Oc1ccc(/C=C/C(=O)N[C@@H](Cc2ccccc2)C(O)C(=O)NCc2ccccc2)cc1OC(C)=O (some centres undefined) | 78.1% | 113% | 61.3% | 83.5% | – | 96.1% | – | 88.4% | 110% | 90.6% | 90.8% | – | 76.9% | – | 71.3% | 115% | 44.9% | 76.9% | 81.8% | 55.5%
12 | COc1ccc(NC(=O)[C@H](C)N)cc1C(=O)Nc1cccc(C2CC(=O)c3c(cc(OC)c(OC)c3OC)O2)c1 (some centres undefined) | 83.9% | 109% | 88.6% | 91.5% | – | 84.4% | 89.2% | 101% | 101% | 97.2% | 93.8% | 73% | 102% | 87.1% | 82% | 97% | 57.4% | 72.4% | 76.9% | 59.8%
13 | O=[N+]([O-])c1ccc(/C=C/c2nc3ccccc3n3c(=S)[nH]nc23)cc1 | 82.1% | 93.4% | 102% | – | 76.2% | 63.3% | 91.3% | 82.7% | 86.3% | 70.7% | 71.1% | 47.7% | 127% | – | 75.2% | 91.9% | 69.8% | 65.8% | 61.8% | 75.5%
14 | Cc1ccc(-c2nc(C#N)c(S(=O)(=O)N3CCN(S(=O)(=O)c4ccccc4)CC3)o2)cc1 | -85.8% (active) | -56% (active) | 103% | – | 24.3% | 18.5% | -92.2% (active) | 18.9% | 48% | 63.1% | 3.58% (active) | -67.7% (active) | 81.2% | -36.9% (active) | 47% | 123% | -33.6% (active) | 52.3% | 0.485% (active) | -20.5% (active)
15 | COc1ccc(C2(SCCNCc3cc(N(C)C)ccn3)c3ccccc3C=Cc3ccccc32)cc1 | 2.66% (active) | -43% (active) | 9.76% (active) | – | 0.439% (active) | 38% | 2.34% (active) | 29.9% | -34.9% (active) | 15.8% | – | 33.7% | 50.3% | 37.7% | 26.5% | 65.9% | 8.49% (active) | 13.8% | -20.3% (active) | –
16 | COc1ccc(-c2nc(SCC(C)C)nc(NCCc3c[nH]c4ccccc34)c2C#N)cc1 | 29.4% | 35% | 74.1% | – | 40.7% | 76.2% | 46.1% | 71.5% | 80.9% | 40.5% | – | 57.2% | 120% | 69.5% | 54.1% | 97.4% | 36.2% | 24% | 37.2% | 40.4%
17 | CN(C)c1ccnc(CNCCSC2(c3ccc(C(F)(F)F)cc3)c3ccccc3C=Cc3ccccc32)c1 | -90.6% (active) | -61.7% (active) | -6.52% (active) | – | -77% (active) | 2.63% (active) | -92% (active) | -67.4% (active) | -41.1% (active) | -23.9% (active) | – | 17.6% | 12.4% | 13.2% | 6.81% (active) | 21.6% | 0.384% (active) | -3.49% (active) | -97.1% (active) | 16.1%
